Sampled rows, rich in hits. Any-hit rate of the full collection: about 3.8%.
HSF1 inhib – HSF1 inhibitors in luciferase reporter cells, primary screen, cell-based, NIH3T3, luminescence; NIH3T3-HGL HSE-luciferase, MG132-induced, luminescence 8 h; stronger effect = lower value; activity change, negative = inhibition, % at 7.5 µM (by protocol); 300,000 compounds, 0.77% hits;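 active = more than half of replicate wells show activity change below -50%, luminescence cut by over half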;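 note: luciferase reports HSF-1 transcriptional activity via heat shock element; 0% = median of DMSO wells and -100% = zero luminescence signal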
HSP90 refold inh – HSP90 inhibitors, primary screen, cell lysate, luminescence | Heat shock protein HSP 90 (rabbit reticulocyte lysate; luciferase refolding) | Rabbit reticulocyte lysate, luciferase refolding luminescence, 3 h | inhibition, % at 5.6 µM | 290,000 compounds, 0.91% hits;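 active = inhibition above the screen-wide mean plus 3 SD, computed separately per campaign, cut at about 16% in these data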;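 note: 0% = DMSO wells and 100% = 60 µM geldanamycin wells; inhibitors lower the luminescence because luciferase stays unfolded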
p-CIP stab down – p/CIP-EGFP fusion destabilizers, primary screen, fluorescence, F442A cells | Q05BA5 | 16 h | decrease of EGFP signal, % at 10 µM | 290,000 compounds, 0.01% hits | AID 1984, 2009;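 active = EGFP signal decrease of at least 30% at 10 µM or well 3 SD below plate mean, unless failing retest; inactive = the rest, including hits failing retest or dose response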
HSF-1 act – HSF-1 activators, primary screen, NIH3T3-HGL cells, MG132 stress, luminescence, single point; 300,000 compounds, 1.7% hits; NIH3T3-HGL HSF-1 luciferase reporter, 8 h; 100% = twice DMSO control signal; activation, % at 9 µM;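 active = mean replicate activation of at least 50% with a set share of replicates each reaching 50%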;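 note: 0% = median of the neutral control wells and 100% = twice that signal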
NALP1 yeast inh – NALP1 inflammasome inhibitors in reconstituted yeast, colorimetric, S. cerevisiae, triplicate retest. S. cerevisiae NALP1/ASC/caspase-1 growth, X-gal OD620, 72 h. inhibition, % at 10 µM. 280,000 compounds, 0.61% hits. AID 2071, 2009; in the data active = inhibition mostly above about 24%, no sharp cut-off; inactive = mostly below about 32%
Hsp70 activator – Hsp70 transcriptional activators, primary screen, cell-based, HeLa, Hsp70 promoter luciferase, luminescence, 10 µM; HeLa Hsp70 promoter luciferase reporter; scaled: vehicle 0, proteasome-inhibitor control 100%; activation, % at 10 µM; 200,000 compounds, 0.04% hits; AID 1203, 2008;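 active = activation above the mean across all tested compounds plus 3 SD, cutoff set per campaign, cut at about 5.5% in these data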;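 note: 100% = MG132 at 30 µM as the positive control and 0% = DMSO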
* hit, by the source's call; / = no result given.

SMILES | HSF1 inhib | HSP90 refold inh | p-CIP stab down | HSF-1 act | NALP1 yeast inh | Hsp70 activator
Cc1ccc(O)c(-c2cc(-c3ccccc3[N+](=O)[O-])[nH]n2)c1 | 42 | -4 | -1 | 59* | 22 | 0
COc1ccc(CN(CC2CCC(C(=O)O)CC2)C(=S)Nc2ccc(C)c(Cl)c2)cc1 (configuration not stated) | -17 | 4 | -6 | -14 | -7 | 0
N=c1c2c(ncn1Cc1ccco1)Oc1c(ccc3ccccc13)C2c1ccccc1 (configuration not stated) | 11 | 2 | -9 | 8 | 63* | 0
CC1CCN(CCOc2ccc(OCc3ccccc3)cc2)CC1 | 4 | -5 | 14 | 16 | 49* | 0
COc1cccc(Cn2c(=O)sc3ccccc3c2=O)c1 | 46 | -2 | -10 | 81* | -5 | 0
CCOc1ccccc1NC(=O)c1ccc(S(=O)(=O)N(C)C)cc1 | -5 | 2 | -14 | 12 | 41* | -1
COc1ccc(NS(=O)(=O)c2ccc(-c3ccccn3)s2)cc1 | -87* | / | / | -90 | / | /
CCC(Sc1nc2n[nH]c(C)c2c(=N)n1-c1ccc(C)c(Cl)c1)C(=O)N1CCOCC1 (configuration not stated) | 17 | 1 | -10 | 56* | 19 | 0
Cc1cc(Cl)ccc1OCCCC(=O)N1CCOCC1 | -65* | 0 | -5 | -74 | -8 | 1
O=C(c1nnsc1S(=O)(=O)c1ccc(Cl)cc1)N1CCOCC1 | -80* | 2 | -5 | -81 | 5 | 0
CCn1c(O)c(/C=C2\C=Nc3ccccc32)sc1=O | 25 | 0 | 12 | 74* | -9 | 0
CCC1(c2ccccc2)NC(=O)N(CC(=O)NCc2ccc(F)cc2)C1=O (configuration not stated) | 0 | -1 | 8 | 22 | 10 | /
Cc1ccc(C(=O)/C=C\Nc2ccc(C)c(C)c2)cc1 | 17 | -3 | -11 | 56* | 23 | 0
O=C(Nc1nncs1)C1COc2ccccc2O1 (configuration not stated) | 9 | 3 | 3 | -1 | 14 | 0
O=C(CNC(c1ccccc1)c1ccccc1)Nc1cc([N+](=O)[O-])ccc1Cl | -7 | -2 | -10 | -5 | 24 | 0
N#CC1=C(N)C(C#N)(C#N)C(c2cccnc2)C2CCCC=C12 (configuration not stated) | / | -4 | -11 | / | 2 | -1
COc1ccccc1NC(=O)CCCNC(=O)Cn1cnc2sc(C)c(C)c2c1=O | 0 | 3 | 8 | 11 | 4 | /
CCC(=O)OCCNc1cc(Sc2nc3ccccc3[nH]2)c2nonc2c1[N+](=O)[O-] | / | 1 | -2 | / | 28 | 0
Cc1ccc(OCC(=O)Nc2cc(S(=O)(=O)N3CCOCC3)ccc2Cl)c([N+](=O)[O-])n1 | -6 | 1 | -1 | -2 | / | /
COC(=O)c1cnc(SCc2ccc(Cl)cc2)n1C | 52 | -2 | -10 | 69* | 19 | 0
Cc1ccc(C(=O)Nc2ccc3c(c2)CCC3)o1 | 32 | 2 | -3 | 63* | -1 | 0
O=C(Nc1ccc(-c2nc3cccnc3s2)cc1)C1CCCO1 (configuration not stated) | -59* | 60* | -2 | -66 | 22 | 0
CC(C)CCNC1c2ccccc2C(=O)N1Cc1ccccc1 (configuration not stated) | 26 | 0 | 1 | 54* | -4 | /
CC(C)NS(=O)(=O)c1ccc(NC(=O)Cc2ccsc2)cc1 | 7 | -5 | 7 | 7 | 22 | /
Cc1ccccc1C(=O)NC1CC2CCC(C1)N2Cc1ccccc1 (configuration not stated) | -7 | -4 | -15 | -14 | 4 | 0
SMILES | HSF1 inhib | HSP90 refold inh | p-CIP stab down | HSF-1 act | NALP1 yeast inh | Hsp70 activator
CCS(=O)(=O)c1ccc(O)c(NC(=O)Nc2ccc(C(C)(C)C)cc2)c1 | -4 | -4 | -6 | -11 | / | /
COC(=O)CNC(c1ccccc1)c1cc(C)ccc1NC(=O)c1cccc(Cl)c1 (configuration not stated) | 14 | -2 | -8 | 19 | 29 | 0
O=C(COc1ccccc1)N1CCCC1 | -1 | -1 | 9 | -10 | 6 | 0
Clc1cccc2c1Sc1ccccc1CC2N1CCNCC1 (configuration not stated) | -2 | 7 | -11 | -9 | 74* | 0
COc1ccc2nc(/N=C\N(C)C)sc2c1 | 9 | -3 | -9 | 15 | 16 | 0
CCC1(CC)C(=O)N(C)C(=O)NC1=NCc1ccccc1 | 4 | -3 | -12 | -5 | 10 | 0
Cc1ccc(S(=O)(=O)N(C)C)cc1NC(=O)c1cc(=O)[nH]c2ccccc12 | 3 | 2 | -10 | 8 | 11 | 0
Cc1ccc(NC2=C(NC(=O)c3ccccc3)C(=O)c3ccccc3C2=O)cc1Cl | 23 | 8 | 0 | 48 | 65* | 0
CCCCC(=O)NC(c1ccc(N(C)C)cc1)c1ccc2cccnc2c1O (configuration not stated) | -45 | 19* | -15 | -44 | -3 | /
Oc1c(Cl)cc(Cl)c2c1NCCC2 | -15 | 2 | -2 | -3 | 53* | 0
COc1ccc(/C=C2\N=C(C)OC2=O)cc1[N+](=O)[O-] | -9 | 3 | 0 | -15 | 39* | /
CCOC(=O)CSc1nc2cc(OC)ccc2cc1C#N | 8 | -3 | 7 | 31 | 5 | 0
CCOC(=O)c1sc(NC(=O)c2ccccc2)cc1C | 25 | -6 | -11 | 55* | 7 | 0
CCn1c(Cn2nnc(-c3ccccc3)n2)nnc1SCC(=O)Nc1cccc(C)c1C | 49 | 5 | 0 | 76* | 3 | 0
Cc1ccc(C)c(S(=O)(=O)N2CCN(CC(=O)Nc3cc(C)on3)CC2)c1 | 40 | -1 | -4 | 71* | 7 | 0
CCCc1nc2cc3c(cc2[nH]1)n(C)c(=O)n3C | 2 | -1 | 1 | 1 | 8 | /
Oc1ccccc1-c1cc(-c2cccc(F)c2)n[nH]1 | 15 | -4 | 2 | 6 | 11 | 0
Cc1cc2[nH]c(=O)c3ccccc3n2n1 | 29 | -1 | -8 | 54* | -4 | 0
O=C(Nc1ccc2c(c1)C(=O)NC2=O)c1ccc(Cl)s1 | 15 | 7 | -7 | 29 | 4 | 0
Cc1ccc(NC(=O)CN(C)C(=O)COc2cccc3cccnc23)cc1 | 1 | -2 | 1 | -4 | 64* | 0
COc1ccc(Cl)cc1C(=O)NCCCSc1ccccc1 | -5 | -1 | -1 | 5 | 18 | /
COc1ccc(NC(=O)CSc2c3c(nc4ccccc24)CCCC3)c(OC)c1 | 63 | 3 | 0 | 70* | 27 | 0
Oc1ccc(/C=N/Nc2cccc3cccnc23)c(O)c1 | 58 | 5 | -25 | 85* | 26 | 0
Nc1cccc2c1C(=O)N(Cc1cccc(Cl)c1)C2=O | 2 | 4 | 16 | 8 | -11 | 0
COc1cc2cc3c(N)c(C(=O)Nc4sc(C)c(C)c4C#N)sc3nc2cc1OC | -1 | -1 | -6 | 18 | -9 | 0

Screening data: PubChem BioAssay, several laboratories
